Reference: ChEMBL document CHEMBL4513216, “Probing the Open Global Health Chemical Diversity Library for Multistage-Active Starting Points for Next-Generation Antimalarials” (ACS Infect Dis, 2020)
Out of some 69,000 compounds screened, about 8,600 (12%) showed an effect of 50% or more. The sample as a whole holds a higher share of strong results than the screen did.

The molecules below were run on Plasmodium berghei (assay: Screen against P. berghei liver stage (PbLuc), transformed with Luciferase, at 10uM). Conditions: tested at 10 uM.
Format: functional, HepG2

Row | Structure (SMILES) | INHIBITION [%]
1 | Oc1cc(-c2ccccn2)nc(C2CCN(Cc3ccncc3)CC2)n1 | -44.8
2 | Cc1nc(N2CCCC2)nc2c1CCN(C(=O)N1CCCC1)CC2 | -23.3
3 | CCC1(c2ccc(NS(=O)(=O)N(C)C)cc2)CCC(=O)NC1=O (stereo not given) | 18.9
4 | CCc1ncncc1C(=O)N1CCCN(Cc2ccc(C)cc2)CC1 | 56.6
5 | Cc1ccc(NC2CCCN(CCCc3ccccc3)C2)nn1 (stereo not given) | 35.7
6 | Cn1c2c(c(=O)n1C)CN(C(=O)c1cccc(F)c1)CCC2 | 46.6
7 | CCCNC(=O)c1nn(CC)cc1NC(=O)C(C)n1ncc(Cl)c1C (stereo not given) | 8.49
8 | c1cc(CNCc2ccnc(N3CCCC3)c2)c2c(c1)OCCO2 | 44.4
9 | Cc1noc(C)c1C(=O)N1Cc2ncn(C)c2C(COCC(C)C)C1 (stereo not given) | 36.7
10 | O=C1N(CC2CC2)CCC12CCN(CC1CC1)CC2 | 21.7
11 | CC(=O)c1cnc(NCCCN2CCOCC2)nc1C | -4.96
12 | O=C(c1ccc(Br)cc1F)N1CCc2ccncc21 | -4.91
13 | CCCS(=O)(=O)N1CCO[C@H]2[C@H](OCc3ccccn3)CC[C@@H]21 | 33.5
14 | COc1ccc(O)c(C(=O)NCC2CCCN(C3CCOCC3)C2)c1 (stereo not given) | 14.3
15 | CCS(=O)(=O)Nc1ccn(Cc2c(F)cccc2Cl)n1 | -39.5
16 | CC(Cn1ccnc1)NC(=O)N1CCCN(Cc2cccs2)CC1 (stereo not given) | 21.5
17 | CCc1nc(C)c(CN2CCOC(Cc3cccc4ccccc34)C2)[nH]1 (stereo not given) | 18.6
18 | CC1CCN(c2ccc(NC(=O)CCn3cccn3)cc2)CC1 | 11.3
19 | CS(=O)(=O)N1Cc2ccccc2CC2(CCN(Cc3ccncc3)C2)C1 (stereo not given) | 38.3
20 | Cc1nc(C)n(CC2CN(Cc3cccs3)Cc3nccn3C2)n1 (stereo not given) | 47.4
21 | CCc1cc(NCc2cc(CC(C)C)on2)n2nccc2n1 | 26.8
22 | CC(C)N(C)CC(=O)NCC(Cc1ccc(F)cc1)C(N)=O (stereo not given) | -16
23 | CCC(C(=O)NC1(CN2CCOCC2)CCCC1)n1cccn1 (stereo not given) | 30.9
24 | Cc1ccc(C(CNC(=O)c2cc(=O)c3ccccc3[nH]2)N(C)C)cc1 (stereo not given) | -5.22
25 | CCN(CC)C(=O)Cc1csc(C(C)C)n1 | -4.4

Row | Structure (SMILES) | INHIBITION [%]
26 | Cc1cc(N(C)C)nc(N2CCN(Cc3nccn3C)CC2)n1 | -87
27 | CN1CCCC1c1ccnc2nccn12 (stereo not given) | 19.9
28 | CCc1cc(N2CCCC(c3noc(CC)n3)C2)ncn1 (stereo not given) | 58.5
29 | COCC(=O)N1CCC(c2nccnc2Oc2cccnc2C)CC1 | 50.4
30 | COCCN1C[C@@H](C)[C@@]2(COCCN(C(=O)c3ccncc3)C2)C1 | -8.85
31 | Cc1cc2c(cc1NC(=O)NCC(C)C)OCO2 | 28.5
32 | Fc1cccc(C2CCCCN2Cc2nc(-c3cnccn3)no2)c1 (stereo not given) | -12.6
33 | CC(C)n1c2ccccc2c2c1cc(C(=O)O)n2C(=O)N(C)C | 57.5
34 | CCC1CN(CC(=O)NCCN2CCCCCC2)c2ccccc2S1 (stereo not given) | 0.87
35 | COc1cccc(C(=O)N2CCc3nc(C4CCCN4)ncc3C2)c1 (stereo not given) | 59.3
36 | Cn1cc(NC(=O)Nc2ccc3c(c2)OCO3)cn1 | 24
37 | CCc1nnc(C(C)N2CCN(CCC(C)(C)C)CC2)o1 (stereo not given) | 62.4
38 | O=C1CC[C@H]2[C@H](CCN2C(=O)C2CCOCC2)N1Cc1ccncc1 | 7.11
39 | CCc1nnc(CN2CCC(C3CCCCCN3C(=O)C3CC3)CC2)o1 (stereo not given) | 62.8
40 | CC(C)C1COC2(CCN(Cc3ccco3)CC2)C1 (stereo not given) | -2.35
41 | Cc1cc(CN(Cc2ccccc2)CC(O)c2cccs2)on1 (stereo not given) | 30.3
42 | Cn1cc(CN2CCCC3(CCN(Cc4ccncc4)C3=O)C2)cn1 (stereo not given) | 43.1
43 | Cn1c(CNCC2CCCN2c2cccnn2)nc2ccccc21 (stereo not given) | -0.113
44 | CC(=O)Nc1ccc(OCc2noc(C(=O)N3CCCC3)n2)cc1 | 31.3
45 | CC(=O)N1CCCN(Cc2csc(-c3ncccn3)n2)CC1 | 30.8
46 | CC(C)Oc1cccc(CNC(Cc2ccsc2)c2nccs2)c1 (stereo not given) | 44.3
47 | OCCN1CCN(CCOCC(F)(F)F)CC1 | 28.3
48 | CC(=O)N1CCC(Oc2ccc(C#N)cn2)CC1 | -43.5
49 | O=C(c1ncccn1)N1C[C@@H]2CN(CC3CC3)CCO[C@@H]2C1 | 31.9
50 | O=C(O)[C@]12CCCN(C3CCOC3)C[C@H]1CN(c1nncs1)C2 (stereo not given in full) | 4.98

Row | Structure (SMILES) | INHIBITION [%]
51 | CN(C)C(=O)CCC1CCCN(Cc2ccc(-c3cccnc3)cc2)C1 (stereo not given) | 29.8
52 | Cc1ccnc(CC(C)N(C)c2cc(C3CCNCC3)nc(C)n2)c1 (stereo not given) | 36.9
53 | CN(C)c1ccc(C(=O)NCc2cccnc2-n2cncn2)cc1F | 52.6
54 | Cc1cnn(CC2CCCN2CC(=O)NCc2ccccn2)c1 (stereo not given) | -28.9
55 | COc1ccc(-c2cnc(CN3CCCC3Cn3cccn3)o2)cc1 (stereo not given) | -21.8
56 | O=S(=O)(c1ccccc1)N1CCOC(Cn2ccnc2)C1 (stereo not given) | -12.3
57 | CC(C)(C)CN1CCCC12CCN(S(=O)(=O)c1ccccc1)C2 (stereo not given) | 78.8
58 | CN(C)CCn1c([C@@H]2CCCO2)cc2cccnc21 | 26.8
59 | COc1ccccc1CN1CC[C@H]2C[C@@H](C(=O)N3CCCC3)O[C@H]2C1 | -16.6
60 | CCCSc1nn(CCN(C)C)c2nc3sc(C)c(CC)c3c(=O)n12 | 88.1
61 | CN(C)S(=O)(=O)N1C[C@H]2CC[C@@H](C1)N(C/C=C/c1ccc(F)cc1)C2 | 30.7
62 | N#Cc1ccccc1OCCN1CCn2c(nnc2C2CC2)C1 | 39.5
63 | CCC(C(=O)NC(C)(C)C)n1ccc2ncccc2c1=O (stereo not given) | 20.9
64 | Cc1cccc(S(=O)(=O)N2CCCC3(CCCN3S(C)(=O)=O)C2)c1 (stereo not given) | -61.6
65 | CC(C)c1nc(CN2CCc3onc(-c4cccc(F)c4)c3C2)no1 | 84.1
66 | CCn1cncc1-c1nc2c([nH]1)CC(C)(C)CNC2=O | -23.2
67 | [O-][S+](Cc1c(F)cccc1Cl)Cc1nnnn1C1CC1 (stereo not given) | 19.8
68 | Cc1ncsc1CNCC(C)c1nc2ccccc2o1 (stereo not given) | 50
69 | Cc1cnn(C2CN(Cc3nc(-c4cccnc4)no3)C2)c1 | 18.2
70 | O=C(Cc1cc(-c2ccc3c(c2)OCCO3)on1)NCc1ccccn1 | 70
71 | COc1ccc(CN2CCC(c3nccnc3-n3ccnc3)CC2)cc1 | 35.2
72 | CCNC(=O)CN(CC)C(=O)c1cc(-c2cccc(Cl)c2)no1 | 21.5
73 | COCc1nc(-c2ccc(S(=O)(=O)N3CCCC3)cc2)cs1 | 61
74 | CSc1nsc(NC(=O)c2cc(C3CC3)nn2C)n1 | -64.85
75 | c1ccc2c(Cc3nnc([C@H]4CCN(C5CCOCC5)C4)o3)c[nH]c2c1 | 56.1
